Results on 40 molecules are retold here after PubChem BioAssay (NCI).

About 83,000 compounds went through this panel and 20% of them were active in at least one assay; those are over-represented in the sample as a whole.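 Growth was measured after 48 h exposure to one concentration of compound in 96-well plates. Values under 10 count as active.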 Unmarked numbers belong to inactive results. Calls of active or inactive are those of the source.

The test has as its system SK-MEL-2 melanoma. In words: NCI-60 one-dose screen, 48 h (100 = growth as untreated, 0 = no growth, -100 = all killed). The conditions noted are these: 10 µM unless noted. As to the method:
Growth inhibition of the SK-MEL-2 human tumor cell line is measured as a screen for anti-cancer activity. Cells are grown in 96 well plates and exposed to the test compound for 48 hours. Compounds are tested at a single concentration, which is 10^-5 M for most compounds. The reported endpoint is percent growth (GI% or GIPRCNT), where numbers from 0 - 100% represent growth inhibition, and numbers from -100% - 0 represent cell death. For example, a value of 40 represents 60% growth inhibition. A value of 0 means no net growth occurred over the course of the experiment. A value of -40 indicates 40% of cells at the beginning of the experiment died by the end of the experiment. A value of -100 means all cells are dead at the end of the experiment.
NCI-60 Human Tumor Cell Lines Screen was performed using the standard one-dose NCI protocol, which is described in more detail at https://dtp.cancer.gov/discovery_development/nci-60/default.htm.
Compounds with GIPRCNT values below 10 were considered active. Activity score was based on GIPRCNT using the following formula: […]
Score is 0 for GIPRCNT values of 100 or above, 50 for GIPRCNT values of 0, and 100 for GIPRCNT values of -100.
With `CC(C)(CCN=C(N)Nc1ccccn1)c1ccc(C(F)(F)F)cc1`, the growth was 38.5%.

Consider `Cc1cn(C2CC(N=[N+]=[N-])C(COP(=O)(O)OP(=O)(O)OP(=O)(O)O)O2)c(=O)[nH]c1=O` (stereo not given), for which the growth was 107%.

As to `CC(=O)N[C@@H](CNC(=O)c1cc(NC(=O)c2cc(NC(=O)c3cc(NC(=O)c4nccn4C)cn3C)cn2C)cn1C)CC(=O)Nc1cn(C)c(C(=O)Nc2cc(C(=O)Nc3cc(C(=O)Nc4cc(C(=O)NCCCN(C)CCCNC(=O)c5cccc(C(=O)O)c5)n(C)c4)n(C)c3)n(C)c2)n1`, the growth was 89.4%.

On to `COc1ccc(-c2nn(-c3ccc(NC(=O)Nc4ccc(Cl)c(C(F)(F)F)c4)cc3)cc2-c2ccncc2)cc1Cl`, for which the growth is -43.4% (active).

Consider `Nc1nccc2c1ccn2-c1ccc(NC(=O)Nc2cccc(C(F)(F)F)c2)cc1`, for which the growth was 113%.

Consider `CCC(CC(C)C)Nc1ccc(NC(CC)CC(C)C)cc1` (stereo not given), for which the growth is 86.4%.

Take `CS(=O)(=O)Nc1cccc(-c2ccc3ncnc(Nc4cncc(Cl)c4)c3c2)c1`: the growth is 2.44% (active).

In the case of `NN=C(c1ccc(Cl)cc1)c1ccc(Cl)cc1`, the growth is 121%.

Consider `C[C@]12CC[C@@H]3c4ccc(O)c(N)c4CC[C@H]3[C@@H]1CC[C@@H]2O`, for which the growth was 102%.

On to `Cc1nc(-c2ccc(Cl)cc2)ccc1NC(=O)Nc1cccc(C(F)(F)F)c1`, for which the growth was 95.4%.

Regarding `CC(C)C(=O)Nc1nc2c(s1)CCCc1ccn(S(=O)(=O)c3ccccc3)c1-2`, the growth was 83.7%.

Consider `Cc1ccc2c(C3C(C#N)=C(N)Oc4cc5ccccc5cc43)cc(=O)oc2c1` (stereo not given), for which the growth was 27.8%.

With `CC(=S)Nc1ccccc1`, the growth is 97.3%.

With `C=CCn1c(SCC(=O)Nc2ccc(C(=O)/C=C/c3cc(OC)c(OC)c(OC)c3)cc2)nnc1-c1ccc(OC)cc1`, the growth was 15.1%.

As for `COc1ccc2c(c1)nnn1c3ncccc3c(N=O)c21`, the growth is -65.9% (active).

With `C=C1C(=O)O[C@H]2[C@H]1CC/C(CNC(=O)/C1=C/CC[C@@]3(C)O[C@H]3[C@H]3OC(=O)C(=C)[C@@H]3CC1)=C\CC[C@@]1(C)O[C@@H]21`, the growth was 88.7%.

As to `C=CC(=O)Nc1cccc(Nc2nc(Nc3ccc(OCCOC(F)F)cc3)ncc2F)c1`, the growth is 0.225% (active).

As for `COC(=O)c1oc2c(C(=O)/C=C/c3ccc(OC)cc3)c(OCCN3CCOCC3)ccc2c1C`, the growth was -30.6% (active).

For the molecule `C#CCn1c(-c2cc(OC)c(OC)cc2Br)nc(-c2ccccc2)c1-c1ccccc1`, the growth is 28.1%.

`COc1ccc(-c2nn(-c3ccc(NC(=O)c4ccc(Cl)c(C(F)(F)F)c4)cc3)cc2-c2ccncc2)cc1Cl`: the growth was 4.6% (active).

Turning to `COc1ccc(-c2nnc(SCC(=O)Nc3ccc(C(=O)/C=C/c4ccc(OC)c(OC)c4)cc3)o2)cc1`, the growth is 94.1%.

For `C=C1C(=O)O[C@H]2[C@H]1CC/C(C(=O)Nc1ccc(OC)c(C(N)=O)c1O)=C\CC[C@@]1(C)O[C@@H]21`, the growth was 71.3%.

`COc1ccc(Cl)cc1NC(=O)c1cc2c(n1C)-c1nc(NC(=O)C(C)(C)C)sc1CC2`: the growth is 79.7%.

For the molecule `COc1ccc(/C=C2/C(=O)Nc3cc(Cl)c(-c4csc(N)n4)cc32)cc1`, the growth is 35%.

For `O=C(NCCNc1nccc(-c2c(-c3cccc(O)c3)nc3sccn23)n1)Nc1cc(C(F)(F)F)cc(C(F)(F)F)c1`, the growth is 110%.

Regarding `CCn1c(C)nc([N+](=O)[O-])c1Sc1nc(N)nc2nc[nH]c12`, the growth was 40.5%.

For `NS(=O)(=O)c1ccc(Nc2nc(O)c(/C=C3\C=Nc4ccccc43)s2)cc1`, the growth was 103%.

Turning to `COc1ccc(-c2cnc(-c3ccc(F)cc3)[nH]2)cc1`, the growth was 113%.

Turning to `Cc1cn(-c2nc3c(c(NCc4ccccc4)n2)COCC3)c2cccc(C(N)=O)c12`, the growth was 38.1% [0.5 µM].

Take `NC(=NCCCOc1ccc(F)cc1)Nc1ccc(Cl)c(Cl)c1`: the growth is 95.9%.

On to `CN(C)C(=O)Nc1nc2cc(Cl)c(Cl)cc2[nH]1`, for which the growth is -14.7% (active).

`S=C=NP1(N=C=S)=NP(N=C=S)(N=C=S)=NP(N=C=S)(N=C=S)=NP(N=C=S)(N=C=S)=N1` (stereo not given): the growth was 95.8%.

As for `CCOc1ccc(Cc2nccc3cc(OCC)c(OCC)cc23)cc1OCC`, the growth was 80.4%.

Consider `O=C(Nc1ccc(Cl)c(Cl)c1)Nc1ccc(Cl)c([N+](=O)[O-])c1`, for which the growth was -43.4% (active).

Regarding `COc1ccc2c(c1)OC(N(C(C)=O)C(C)=O)=C(C#N)C2c1ccc(F)cc1` (stereo not given), the growth is 25.1%.

In the case of `O=C(NC(=S)Nc1ccc(Cl)cc1)c1ccccc1`, the growth was 108%.

`Cc1cc(N2CCOCC2)nc(N(CCNc2ccnc3cc(Cl)ccc23)Cc2ccco2)n1`: the growth is 23.3%.

In the case of `Clc1ccc2c(c1)nnn1c3ncccc3c(Br)c21`, the growth is 93%.

With `CCOC(=O)C(C)(CSSCC(C)(NC(=O)c1ccc2ccccc2c1)C(=O)OCC)NC(=O)c1ccc2ccccc2c1` (stereo not given), the growth is 107%.

As for `CCOC(=O)n1cnc2c(Cl)ncnc21`, the growth was 154%.
